Compound activity deposited in PubChem by The Scripps Research Institute Molecular Screening Center.
hcDAF-12 act: activates DAF-12 receptor from parasite H. contortus. activation, % at 6.8 µM. 1.4% of 370,000 active. AID 652067. HEK293 hcDAF-12 lit1-tk-luc reporter, luminescence; 0% DMSO, 100% Δ7-dafachronic acid;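 active = activation above the mean of all tested compounds plus 3 SD, cut at about 5.5% in these data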;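 also: 100% = response to 3 µM Δ7-dafachronic acid high control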
ssDAF12 agonist: activators of S. stercoralis DAF-12 nuclear receptor | HEK293 ssDAF-12/GRIP1 lit1-tk-luc reporter, luminescence; % of 3 µM dafachronic acid response | activation, % at 6.8 µM | 1% of 370,000 active;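 active = activation above the mean over all tested compounds plus 3 SD, cut at about 0.9% in these data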;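 also: 0% = DMSO-only wells and 100% = 3 µM delta7-dafachronic acid wells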
DAX1 inh-1: inhibitors of DAX1 repression of SF-1 activated StAR promoter. HEK293T StAR-luciferase reporter, SF-1/DAX-1 repression relief. inhibition, % at 6.8 µM. 1.1% of 370,000 active. AID 652010;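 active = inhibition above the mean over all tested compounds plus 3 SD, cut at about 3.6% in these data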;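 also: 0% = DAX-1 cells with DMSO and 100% = cells lacking DAX-1 with DMSO; higher inhibition means more luminescence from relief of DAX-1 repression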
DAX1 inh-2: inhibitors of human orphan nuclear receptor DAX1 (NR0B1); HEK293 Gal4-DAX1 luciferase reporter, luminescence; P51843; inhibition, % at 6.75 µM; 0.99% of 340,000 active;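 active = inhibition above the mean over all tested compounds plus 3 SD, cut at about 4.2% in these data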;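 also: 0% = DAX1-transfected cells with DMSO and 100% = empty-vector control cells with DMSO; inhibition shows as a rise in luminescence from relieved DAX1 repression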
FXN GAA850 act: activators of GAA850 frataxin (FXN) promoter | activation, % at 6 µM | 0.56% of 360,000 active | HEK293 lucGAA850 FXN promoter luciferase reporter, 24 h; percent of 10 µM SAHA response | AID 540364;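 active = activation above the average of all compounds screened plus 3 SD, cutoff fixed separately per campaign, cut at about 7.5% in these data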;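 also: 0% = DMSO wells and 100% = 10 µM SAHA wells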
hgDAF12 agonist: hgDAF-12 agonism, primary luciferase screen; HEK293 GAL4-hgDAF12 UAS-luciferase reporter, agonist luminescence; normalized to butyrate control; activation, % at 6.8 µM; 1.8% of 370,000 active; AID 687014;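 active = activation above a cutoff set at the mean of all screened compounds plus 3 SD, cut at about 10% in these data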;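 also: 0% = DMSO wells and 100% = sodium butyrate wells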
hgDAF12 ag: hgDAF-12 agonism, confirmation assay; 80% of 3,300 active; HEK293 GAL4-hgDAF12 luciferase reporter, agonist mode; percent of butyrate response; activation, % at 6.8 µM; shares compounds with hgDAF12 agonist; AID 743050;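 active = mean activation over triplicate wells above the hit cutoff derived from the earlier primary screen, cut at about 11% in these data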;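 also: 0% = DMSO low control and 100% = 2 mM sodium butyrate high control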
LXRb DAF12 ctr: counter-screen for DAF-12 agonists: agonists of human LXR-beta; shares compounds with hgDAF12 agonist; HEK293 Gal4-LXR luciferase reporter, 24 h; activation, % at 6.8 µM; 3,300 tested, under 10 active; AID 743051;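 active = mean activation of the triplicate above a set limit carried over from the primary screen, none filed active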
Target sequence (P55055 whole entry, looked up, the tested form may be a part): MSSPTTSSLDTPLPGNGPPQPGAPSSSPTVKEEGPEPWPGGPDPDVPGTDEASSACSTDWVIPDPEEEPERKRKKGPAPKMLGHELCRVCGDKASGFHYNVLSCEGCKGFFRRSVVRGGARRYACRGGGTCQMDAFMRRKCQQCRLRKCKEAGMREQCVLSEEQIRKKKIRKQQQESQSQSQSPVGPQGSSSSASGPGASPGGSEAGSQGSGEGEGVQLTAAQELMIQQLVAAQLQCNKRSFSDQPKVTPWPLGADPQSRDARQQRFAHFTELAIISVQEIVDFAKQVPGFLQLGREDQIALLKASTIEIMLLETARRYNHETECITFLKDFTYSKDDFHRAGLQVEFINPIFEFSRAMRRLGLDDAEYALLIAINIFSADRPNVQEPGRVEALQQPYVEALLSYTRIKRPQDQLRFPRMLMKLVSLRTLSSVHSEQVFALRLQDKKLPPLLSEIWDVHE
* = called active by the depositor; nt = no result given. This is a sample that favours compounds with a hit; in the whole collection about 4.5% have one here.

SMILES	hcDAF-12 act	ssDAF12 agonist	DAX1 inh-1	DAX1 inh-2	FXN GAA850 act	hgDAF12 agonist	hgDAF12 ag	LXRb DAF12 ctr
COc1ccc(C(=S)Nc2ccc(N(C)C)cc2)cc1	6	1	4.0*	1	1	15*	15*	1
COc1ccc(CN2CCN(S(=O)(=O)c3ccc(F)cc3)CC2)cc1OC	-2	-2	0	-1	6	0	nt	nt
N/C(=N\O)c1ccccc1-n1cccc1	-1	-2	0	-1	0	1	nt	nt
COc1cc(C(=O)NC2CCN(CC(=O)Nc3cccc(C)c3C)CC2)cc(OC)c1OC	-1	-1	0	3	0	-3	nt	nt
CC(=O)OCCC(CC(C)C)NC(=O)[C@H](CC(C)C)NC(=O)OCc1ccccc1 (some centres not stated)	2	-1	nt	nt	nt	0	nt	nt
O=C(Nc1nc2cc3c(cc2s1)OCO3)c1ccco1	5	0	4	-5	-3	19*	9	1
CCOc1ccccc1NC(=O)c1cc2c(C)nn(-c3ccccc3)c2s1	-1	-1	0	nt	nt	2	nt	nt
COc1cccc(C(=O)NC(=S)Nc2ccc(N3CCCC3)cc2)c1	1	-1	-1	1	1	3	nt	nt
Cc1cnc(CN2CCc3c([nH]c4ccccc34)C2C2CCCCC2)[nH]1 (configuration not stated)	2	-1	0	-1	2	-1	nt	nt
COc1ccc2nc(NC(=O)c3ccccc3-c3ccccc3C(=O)O)sc2c1	-2	0	0	4	1	-2	nt	nt
C[C@H]1[C@@H](NC(=O)c2cccc(N(C)C)c2)CC[C@@]23CCCN2C(=O)CCC[C@@H]13	-1	-1	nt	nt	nt	0	nt	nt
Cc1cccc(-c2cccc3c4c([nH]c23)[C@@H]2C[C@H](N(C)C(=O)Nc3ccccc3)[C@H]([C@H](C)O)CN2CC4)c1	-1	-1	0	nt	nt	-1	nt	nt
CC(=O)Nc1cccc(-c2nc3ccc(NC(C)=O)cc3s2)c1	4	1	1	1	5	19*	12*	1
O=C(/C=C/c1ccnc2ccccc12)c1cccs1	4	0	2	1	5	14*	15*	1
CCOc1ccc(OCc2cccc(C(=O)Nc3ccc(CN4CCCCC4)cc3)c2)cc1	4	0	1	-3	4	18*	19*	1
Cc1ccc(OCc2nnnn2-c2ccccc2)cc1	-1	-2	-1	-2	0	2	nt	nt
O=C(NC1CCCC1)C(C1CC1)n1c(-c2cc3ccccc3[nH]2)nc2ccccc21 (configuration not stated)	6	1.0*	3	nt	nt	22*	14*	0
COc1cccc(C(=O)NC(=O)Nc2cc(C)[nH]n2)c1	4	0	3	8.1*	6	15*	14*	1
COc1ccc(-c2cc(C(=O)N3CCCC3)no2)cc1	5	0	2	-2	-3	14*	10	1
COc1cccc(C(=O)Nc2ccc(C(F)(F)F)n(C)c2=O)c1	6.3*	-1	2	2	2	18*	14*	1
Cc1cc(C(=O)O[C@H]2CCC[C@@]3(C(=O)N(Cc4ccccc4)c4ccccc43)[C@H]2NC(=O)CCc2ccccc2)no1	-3	-2	-1	nt	nt	1	nt	nt
CCOC(=O)c1ccc2nc3c(cc2c1)CCS3	2	0	0	1	12*	16*	11*	0
CCOC(=O)[C@@]12CCC3=C1N(CCC3)C(=O)[C@H](CC(=O)NCc1cccs1)C2	0	-1	-2	nt	nt	3	nt	nt
Nc1nonc1-n1nnc(C(=O)N/N=C/c2ccccc2F)c1-c1cccs1	0	-1	0	0	0	2	nt	nt
COc1ccc2cc3c(N)c(C(=O)N4CCCC4)sc3nc2c1	-1	-1	0	nt	nt	4	nt	nt
O=C(Nc1nccs1)c1cc(Cl)nc2ccccc12	2	0	0	2	-1	2	nt	nt
